Measurements: the supplement of paper PMC9337992
± gives the standard deviation of the averaged measurements.

Experiments:
Assay in all cases: cell proliferation (confluence) relative to DMSO control; higher = less growth inhibition
Conditions in all cases: 5 uM; 6 d
BT549 = tested on: BT549
Outline: (§1)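 Plates with 384 wells were seeded with triple-negative breast cancer cell lines at 500 cells per well, and epigenetic chemical probes in DMSO were added once the cells had attached, at a final 5 μM for 6 d. Imaging used an IncuCyte ZOOM with a ×10 objective in phase-contrast, and analysis used Incucyte 2016 software. With four replicate wells per compound, confluence was normalised to wells holding DMSO alone.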

CAL120 = tested on: CAL120
Outline: as §1

HCC1143 = tested on: HCC1143
Outline: as §1

HCC1395 = tested on: HCC1395
Outline: as §1

HCC153 = tested on: HCC153
Outline: as §1

HCC1806 = tested on: HCC1806
Outline: as §1

HCC38 = tested on: HCC38
Outline: as §1

HCC70 = tested on: HCC70
Outline: as §1

Hs578-T = tested on: Hs578-T
Outline: as §1

MB157 = tested on: MB157
Outline: as §1

SUM149-PT = tested on: SUM149-PT
Outline: as §1

SUM159-PT = tested on: SUM159-PT
Outline: as §1

Structure (SMILES)	cell proliferation (BT549) [%]	cell proliferation (CAL120) [%]	cell proliferation (HCC1143) [%]	cell proliferation (HCC1395) [%]	cell proliferation (HCC153) [%]	cell proliferation (HCC1806) [%]	cell proliferation (HCC38) [%]	cell proliferation (HCC70) [%]	cell proliferation (Hs578-T) [%]	cell proliferation (MB157) [%]	cell proliferation (SUM149-PT) [%]	cell proliferation (SUM159-PT) [%]
CCCc1cc(C)n(C)c(=O)c1CN(C)C(=O)c1cc(-c2ccc(N3CCN(C(C)C)CC3)nc2)cc2c1cnn2C(C)C	99.971 ± 0.015	93.4 ± 3.8	99.3 ± 0.59	99.983 ± 0.016	84.6 ± 3.8	99.889 ± 0.049	99.77 ± 0.13	97.3 ± 2.3	97.89 ± 0.81	87.5 ± 6.8	84.2 ± 10	99.997 ± 0.0012
COc1cc2c(cc1OCCCN1CCCC1)N=C(N)C21CCC1	99.32 ± 0.28	83.1 ± 6.3	95.6 ± 3.2	99.981 ± 0.027	80.7 ± 2.8	99.41 ± 0.36	98.89 ± 0.42	96.5 ± 3.6	92.3 ± 4.1	72.5 ± 12	78.6 ± 16	99.951 ± 0.031
O=C([C@@H](Cc1cccc(C(F)(F)F)c1)NS(=O)(=O)c1cc(F)c2c(c1)CCNC2)N1CCCC1	98.6 ± 1.6	97.2 ± 1.3	97.9 ± 1.8	99.978 ± 0.021	79.2 ± 12	86.9 ± 14	99.44 ± 0.59	96.1 ± 2.5	94.3 ± 4.3	82.3 ± 15	87.4 ± 7.1	99.992 ± 0.0088
CC(C)Oc1ccc(-c2c[nH]cc2CN(C)CCN)cc1	90.4 ± 3.7	99.34 ± 0.54	97.6 ± 0.99	99.982 ± 0.016	59.3 ± 2.6	80.7 ± 11	99.56 ± 0.26	94.5 ± 2.1	95.4 ± 1.7	93.7 ± 4.8	67.6 ± 13	99.843 ± 0.074
COc1ccccc1S(=O)(=O)Nc1ccc2c(c1)CN(C)C(=O)N2	95.7 ± 1.4	50.1 ± 11	97.21 ± 0.84	98.12 ± 0.25	59.7 ± 1.8	38.5 ± 27	35.2 ± 7.6	81.7 ± 7.9	47.7 ± 1.6	50.9 ± 5.5	20.8 ± 3.4	97.92 ± 0.3
CCCc1cc(C)[nH]c(=O)c1CNC(=O)c1cc(-c2ccnc(N3CCN(C)CC3)c2)cc2c1cnn2C(C)C	99.876 ± 0.081	94.6 ± 4	99.63 ± 0.27	99.992 ± 0.007	88.3 ± 2.3	99.64 ± 0.32	99.73 ± 0.33	97.6 ± 2.6	97.34 ± 0.48	95.1 ± 5.6	61.1 ± 10	99.976 ± 0.033
CCOC(=O)CCNc1cc(N2CCc3ccccc3CC2)nc(-c2cccnc2)n1	99.38 ± 0.4	94.6 ± 4.8	99.33 ± 0.49	99.887 ± 0.094	82.7 ± 3.2	99.75 ± 0.15	99.31 ± 0.31	98 ± 1.6	96.1 ± 2.3	96.1 ± 2.9	96 ± 3.5	99.982 ± 0.0074
COc1cc2c(NC3CCN(C(C)C)CC3)nc(C3CCCCC3)nc2cc1OCCCN1CCCC1	99.51 ± 0.12	81.6 ± 8.8	98.93 ± 0.9	99.3 ± 0.76	89 ± 4.7	99.53 ± 0.2	99.86 ± 0.072	98.64 ± 0.65	98.1 ± 1.1	67.8 ± 16	91.8 ± 8.8	99.996 ± 0.0018
Clc1cc2c(NC3CCCC3)nnc(-c3ccncc3)c2cc1Cl	99.863 ± 0.055	83.4 ± 7.1	99.1 ± 1.1	99.965 ± 0.029	87.7 ± 5.4	98.95 ± 0.87	99.63 ± 0.21	99.12 ± 0.58	97.48 ± 0.54	98.8 ± 1.5	64.6 ± 19	99.992 ± 0.0029
COc1cc(C#N)ccc1S(=O)(=O)Nc1ccc2c(c1)cc(C)c(=O)n2C	98 ± 1.4	98.97 ± 0.3	97 ± 1.3	99.962 ± 0.051	54.9 ± 7.1	76.1 ± 12	98.81 ± 0.89	95.8 ± 5	97.33 ± 0.58	92.5 ± 6.8	59.5 ± 7.1	99.963 ± 0.039
Cc1nnc2c3ccccc3c(N[C@@H](C)[C@H](c3ccccc3)N(C)C)nn12 [L-moses]	98.1 ± 1.5	99.22 ± 0.67	97.14 ± 0.68	99.898 ± 0.059	60.8 ± 6	81.2 ± 6.2	99.61 ± 0.29	96.2 ± 2.5	87 ± 19	98.5 ± 1.9	75.8 ± 11	99.952 ± 0.041
CCOC(=O)CCNc1cc(N2CCc3ccccc3CC2)nc(-c2ccccn2)n1	28.2 ± 3.8	22.3 ± 2.1	60.8 ± 4.6	40.6 ± 9.5	21.3 ± 3.7	27.9 ± 4.9	23.1 ± 5	66 ± 12	68.5 ± 11	33.6 ± 8.3	10.2 ± 3.8	94.72 ± 0.36
CCCc1cc(C)[nH]c(=O)c1CNC(=O)c1cc(-c2ccc(N3CCN(C(C)C)CC3)nc2)cc2c1cnn2C(C)C	21 ± 7.7	85.5 ± 11	98.86 ± 0.59	99.88 ± 0.14	91.8 ± 4.8	92.4 ± 6.9	99.93 ± 0.072	80 ± 8.9	97 ± 2	46.2 ± 22	11.5 ± 5.8	99.997 ± 0.002
CC[C@H](C)n1cc(C)c2c(C(=O)NCc3c(C)cc(C)[nH]c3=O)cc(-c3ccc(N4CCNCC4)nc3)cc21	98.6 ± 2.6	91.6 ± 5.4	99.53 ± 0.32	99.996 ± 0.0038	87.9 ± 3.7	99.846 ± 0.034	99.825 ± 0.095	82 ± 8.6	97.8 ± 1.3	79.1 ± 14	90.3 ± 4.3	99.995 ± 0.00082
CCn1cc(-c2cccc(C(F)(F)F)c2)c2sc(C(=N)NC3CCS(=O)(=O)CC3)cc2c1=O	99.17 ± 0.79	98.86 ± 0.38	98.69 ± 0.74	99.948 ± 0.021	44.8 ± 4	78.6 ± 12	98.94 ± 0.64	96.7 ± 3.6	99.5 ± 0.38	71.8 ± 6.5	23.9 ± 2.3	99.974 ± 0.019
CCN(C(=O)CO)[C@H]1CN(/C(=N\C#N)Nc2cccc(OC(F)F)c2)N=C1c1ccc(Cl)c(Cl)c1	99.63 ± 0.31	90.8 ± 2.4	99.11 ± 0.44	99.957 ± 0.033	82.4 ± 4.8	99.79 ± 0.11	99.79 ± 0.12	90.8 ± 8.2	98.67 ± 0.29	78.6 ± 8.9	75.9 ± 10	99.999 ± 0.002
